Test results reported in PubChem BioAssay (NCI).
Compounds without any hit were thinned out: in the full panel of roughly 79,000, 15% have a hit. Unmarked numbers belong to inactive results. Calls of active or inactive are those of the source. No stated cut-off is given here; in the data, active means growth inhibition above about 70%; inactive means the rest.

Tests used:
[1] = NCI Yeast Anticancer Drug Screen. Data for the rad50 strain (AID 155);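 further: 0% = growth of vehicle-only cultures of the same strain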; conditions: S. cerevisiae rad50 strain growth inhibition, hits give high values
Procedure, shortened: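 Readout: growth inhibition relative to vehicle-treated cultures. Compound exposure was carried out in a genetically defined yeast strain deficient in DNA damage repair.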

[2] = NCI Yeast Anticancer Drug Screen. Data for the mec2-1 strain (AID 157); conditions: S. cerevisiae mec2-1 strain, hits give high values
Procedure, shortened: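 Each compound was tested on mec2-1 yeast, a strain altered in DNA damage repair or cell cycle control. Growth inhibition is reported relative to vehicle.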

[3] = NCI Yeast Anticancer Drug Screen. Data for the sgs1 mgt1 strain (AID 161);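 further: 0% = growth of cultures given vehicle only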; conditions: S. cerevisiae sgs1 mgt1 strain, hits give high values
Procedure, shortened: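 Read-out: growth inhibition vs vehicle controls. Cells: mutant yeast strain deficient in DNA damage repair.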

[4] = NCI Yeast Anticancer Drug Screen. Data for the cln2 rad14 strain (AID 165);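 further: 0% = growth equal to vehicle treated cultures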; conditions: S. cerevisiae cln2 rad14 strain, hits give high values
Procedure, shortened: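 Test compounds were added to cln2 rad14 yeast cultures; inhibition of growth was then determined by comparison with vehicle treatment.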

[5] = NCI Yeast Anticancer Drug Screen. Data for the bub3 strain (AID 167); conditions: S. cerevisiae bub3 mutant strain, hits give high values
Procedure, shortened: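 Readout: yeast growth inhibition, expressed relative to vehicle-only wells. The test organism is a mutant strain from a panel with lesions in DNA repair or checkpoint genes.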

[6] = NCI Yeast Anticancer Drug Screen. Data for the mlh1 rad18 strain (AID 175); conditions: S. cerevisiae mlh1 rad18 strain growth inhibition, hits give high values
Procedure, shortened: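 Inhibition values reflect reduced growth of mutant yeast versus vehicle-treated controls following compound exposure; the mutations affect DNA damage repair.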

[7] = at 5.0 µM (retest, dose inferred, filed as 0.5)
[8] = at 50.0 µM (retest, dose inferred, filed as 5.0)

SMILES	growth inhibition [1, 7]	growth inhibition [1, 8]	growth inhibition ([1]; at 50.0 µM)	growth inhibition [2, 7]	growth inhibition [2, 8]	growth inhibition ([2]; at 50.0 µM)	growth inhibition [3, 7]	growth inhibition [3, 8]	growth inhibition ([3]; at 50.0 µM)	growth inhibition [4, 7]	growth inhibition [4, 8]	growth inhibition ([4]; at 50.0 µM)	growth inhibition [5, 7]	growth inhibition [5, 8]	growth inhibition ([5]; at 50.0 µM)	growth inhibition [6, 7]	growth inhibition [6, 8]	growth inhibition ([6]; at 50.0 µM)
Nc1ccccc1CCc1ccccc1	0%	79% (active)	96.9% (active)	0%	74% (active)	84.5% (active)	2%	85% (active)	41.8%	-1%	78% (active)	67%	0%	74% (active)	90.8% (active)	28%	91% (active)	85.7% (active)
CN(C)C=NCCNc1ccc([N+](=O)[O-])cn1	-154%	-166%	4.4%	-49%	-57%	4.2%	-62%	-66%	-6.6%	-46%	-59%	24.5%	-70%	-77%	19.8%	-139%	-120%	3.6%
O=[N+]([O-])c1ccc(CSSCc2ccc([N+](=O)[O-])cc2)cc1	5%	18%	18.5%	9%	39%	16.7%	21%	49%	41.5%	-3%	36%	-18.2%	26%	66%	72.5% (active)	10%	49%	28%
CC(C)COC(=O)C1C2C=CC(CC2)C1C(=O)OCC(C)C (configuration not stated)	-13%	30%	30.1%	-4%	79% (active)	18%	-1%	19%	29.6%	-11%	55%	4.6%	0%	82% (active)	40.5%	-3%	86% (active)	46.5%
CC12CC[C@@H](C(C)(C)O)C1[C@@H](O)CC1(C)C2CCC2[C@@]3(C)CC[C@H](O)C(C)(C)C3C(O)C[C@]21C (some centres not stated)	17%	98% (active)	90% (active)	19%	99% (active)	92.5% (active)	9%	98% (active)	92.3% (active)	17%	98% (active)	91.4% (active)	15%	98% (active)	91.8% (active)	41%	98% (active)	91.8% (active)
N#CC(Nc1cccc(C(F)(F)F)c1)c1ccccc1C(F)(F)F (configuration not stated)	-4%	97% (active)	86% (active)	3%	97% (active)	92% (active)	-11%	97% (active)	90.1% (active)	25%	46%	89% (active)	10%	97% (active)	90.5% (active)	-12%	98% (active)	84.8% (active)
O=[N+]([O-])c1ccc(CN2CCN(c3nccs3)CC2)cc1	5%	22%	76.8% (active)	-3%	11%	51%	1%	61%	77.8% (active)	-1%	29%	34.5%	-1%	38%	66.6%	3%	46%	66.2%
CC(C)SC(=S)Nc1cc(C(F)(F)F)ccc1Cl	-2%	99% (active)	99.5% (active)	2%	98% (active)	99.7% (active)	0%	100% (active)	99.6% (active)	-15%	98% (active)	99.4% (active)	2%	91% (active)	99.5% (active)	0%	97% (active)	99.5% (active)
COc1ccc(C2CN(C(=O)c3ccccc3)N=C(c3ccccc3)O2)cc1 (configuration not stated)	-1%	-16%	93.7% (active)	-8%	1%	93.2% (active)	1%	-46%	93.7% (active)	-5%	-8%	90.2% (active)	-4%	-67%	90% (active)	-6%	-6%	95% (active)
OC(C1CCC=NN1C(O)(C(F)(F)F)C(F)(F)F)(C(F)(F)F)C(F)(F)F (configuration not stated)	8%	86% (active)	89.7% (active)	-3%	71% (active)	83.1% (active)	-2%	69%	87.7% (active)	12%	58%	78.8% (active)	-6%	78% (active)	92.5% (active)	9%	87% (active)	94% (active)
Cc1cc(N/N=C(\c2ccccc2)c2ccccn2)nc2ccccc12	33%	91% (active)	96.9% (active)	10%	91% (active)	97.8% (active)	14%	83% (active)	96.5% (active)	-7%	69%	97.6% (active)	19%	90% (active)	97.4% (active)	25%	92% (active)	97.5% (active)
CCCCCC/C=C\CCCCCCCCCc1c(O)c(OC)cc(O)c1CN(C)C	5%	94% (active)	80.7% (active)	-17%	94% (active)	88.3% (active)	15%	96% (active)	87.1% (active)	13%	30%	86.2% (active)	5%	96% (active)	80.8% (active)	2%	94% (active)	79.6% (active)
COc1ccc(OC)c(/C=C2/C(=O)ON=C2C)c1	-14%	7%	42.4%	-11%	5%	54.4%	1%	27%	70% (active)	0%	14%	22%	11%	23%	43.5%	8%	23%	22.7%
COc1cccc(-c2cc(=O)c3c(C)ccnc3[nH]2)c1	8%	8%	80.5% (active)	4%	4%	49.8%	15%	15%	70.8% (active)	-4%	-4%	30%	-9%	-9%	68%	14%	14%	61.8%
O=C1C(Br)=C(Sc2ccc([N+](=O)[O-])cc2)C(=O)c2ccccc21	56%	90% (active)	93.5% (active)	64%	94% (active)	96.7% (active)	51%	96% (active)	96.6% (active)	11%	91% (active)	84.2% (active)	65%	96% (active)	96.6% (active)	33%	92% (active)	97% (active)
CCOc1cc2c(OCc3ccccc3)cc3c4cc(OC)c(OC)cc4c[n+](C)c3c2cc1OC	98% (active)	99% (active)	59.6%	96% (active)	99% (active)	46.2%	97% (active)	99% (active)	50.8%	97% (active)	99% (active)	55%	97% (active)	99% (active)	50.3%	97% (active)	99% (active)	50.1%
COC(=O)c1nc(N)nc(C(=O)OC)c1C(=O)c1ccccc1	0%	21%	-32.9%	22%	-5%	-13.3%	30%	20%	-29.4%	-13%	1%	42.7%	-3%	0%	-24.6%	-2%	-5%	0%
C/C(=N\NC(N)=S)c1ccc(C2CCCCC2)cc1	73% (active)	97% (active)	97.2% (active)	68%	98% (active)	95.7% (active)	88% (active)	99% (active)	98.2% (active)	61%	97% (active)	97% (active)	60%	97% (active)	96.2% (active)	83% (active)	97% (active)	94.5% (active)
O=C(CC(c1ccccc1)N1CCCCC1)OC1c2ccccc2-c2ccccc21 (configuration not stated)	-2%	28%	70.1% (active)	17%	43%	9.35%	30%	54%	55.8%	0%	23%	54.1%	-1%	24%	70%	35%	56%	55.8%
